Compound activity: PubChem, National Center for Advancing Translational Sciences (NCATS)
Shiga inhibitor – A qHTS for Small Molecule Inhibitors of Shiga Toxin. Vero cells, Shiga toxin protein synthesis inhibition reporter. inhibition, % at 38.7 µM. actives 9.2% (n = 290,000). AID 2315, 2010; in the data active = inhibition mostly above about 28%, no sharp cut-off; inactive = mostly below about 43%; also: 0% is about no effect
Pf growth 48h – Primary qHTS for delayed death inhibitors of the malarial parasite plastid, 48 hour incubation; P. falciparum luciferase growth in erythrocytes, 48 h; Potency, µM (highest dose often 28.7 µM), without a hit: top-dose activity change, negative = inhibition, most hits filed as inhibitors; actives 5.9% (n = 310,000); AID 504832, 2011; also: potency is read from the fitted curve at half-maximal effect; % is scaled to controls: 0 for no effect and ±100 for the full control effect
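Luminescence readout; reporter = integrated firefly luciferase in P. falciparum. RBC culture at 2% hematocrit, 0.1% parasitemia final, 37 C/5% CO2; decreased signal taken as growth inhibition.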
Cycloheximide cs – Cycloheximide Counterscreen for Small Molecule Inhibitors of Shiga Toxin; cell reporter, cycloheximide protein synthesis inhibition counterscreen; actives 12% (n = 300,000); max response, %; AID 2314, 2010; in the data active = max response mostly above about 13%, no sharp cut-off; inactive = mostly below about 14%; also: read at 38.3 µM for the half of the compounds with a filed dose; 0% is about no effect
Pf growth 96h – Primary qHTS for delayed death inhibitors of the malarial parasite plastid, 96 hour incubation. actives 6.9% (n = 320,000). P. falciparum luciferase reporter growth, 96 h. Potency, µM (highest dose often 28.7 µM), without a hit: at the top dose activity change, negative = inhibition, usual class: inhibitors; also: potency is read from the fitted curve at half-maximal effect; % is scaled to controls: 0 for no effect and ±100 for the full control effect
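Delayed-death screen, second-generation endpoint: infected erythrocytes, 2% hematocrit, 0.05% parasitemia final; 96 hours at 37 C, 5% CO2; luciferase detection reagent; luminescence decrease equals reduced growth.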
HCMV antiviral – qHTS Assay for inhibitors of the human cytomegalovirus (HCMV) | AID 1259415, 2018 | HFF cells, HCMV-luciferase reporter, 72 h; hits give low values | activity change, negative = inhibition, % at 57.5 µM | actives 4.5% (n = 410,000); in the data active = activity change below about -60%; inconclusive = no clear call, values can overlap the other calls; inactive = above about -39%; also: % is scaled to controls: 0 for no effect and ±100 for the full control effect
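Screen run at 2 compound doses on HFFs infected with reporter HCMV, MOI 1 PFU/cell. Luciferase activity from cell lysates at 72 h post infection gave inhibition relative to buffer-only and Salinomycin wells.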
* marks the source's active call; other numbers are inactive results; i = inactive; ? = inconclusive; / = no result shown; [ ] = dose if it differs, or a comment. Shown are actives, neighbours in structure and some others; about 20% of the full set was active somewhere. Unless noted, calls follow the shape of the dose curve; as a rule, active = well fitted inhibition curve with a large enough effect; inconclusive = small, poorly fitted or top-dose-only effect, or another doubt; inactive = no such curve, though single readings can be large or run the other way.

SMILES	Shiga inhibitor	Pf growth 48h	Cycloheximide cs	Pf growth 96h	HCMV antiviral
CNc1nnc(-c2cc3cc(Cl)ccc3oc2=O)s1	-1	/	8	27%	71
CC1CCN(C(=S)c2ccc(N(C)C)cc2)CC1	62*	6%	15	-4%[5.75 µM]	-20
COc1ccc(CNC(=O)c2cccc(S(=O)(=O)N3CCCCC3)c2)cc1OC	/	?	/	?	-87*
C=C1CCN([C@H](C(=O)NCc2ccccc2)C(C)C)S(=O)(=O)c2ccccc21	-4	?	-3	12µM*	24
CC(=O)N1CCOc2ccc(S(=O)(=O)NCC3CCC(C(=O)Nc4ccc(C)cn4)CC3)cc21 (configuration not stated)	-6	-16%	-10	?	-68*
Cc1ccc(OCc2nnc(-c3ccccc3)o2)cc1	/	/	/	/	58
O=C(CSCC(=O)N1CCN(c2ccccc2)CC1)Nc1nc(-c2ccc(Cl)s2)cs1	9	?	6	?	-13
CC(=O)N1CCc2cc(S(=O)(=O)N3CCc4ccccc43)ccc21	-2	-1%	-2	?	-68*
COC(=O)[C@H](CC(C)C)NS(=O)(=O)c1ccccc1	5	-17%	-1	?	-15
Oc1ccc(-c2nccc(-c3ccc(Br)cc3)n2)cc1	40*	7%	17*	18%	105
Cc1csc2nc(COc3ccc(NC(=O)c4ccccc4F)cc3)cc(=O)n12	/	/	/	/	-15
O=C(COC(=O)c1ccc(Br)o1)NCC1CCCCC1	/	/	/	/	-18
CCOC(=O)c1c(CN2CCN(CCO)CC2)n(-c2ccccc2)c2cc(Br)c(O)cc12	-22	2.1µM*	-4	1.7µM*	-18
Cc1nn(CC(=O)NCc2cccnc2)c(C)c1[N+](=O)[O-]	-13	5%	10	2%	-13
NC1=NN=C(c2ccc3c(c2)OCCO3)CS1	24	i	-1	36%	47
COc1ccccc1CN1CCNC(=O)C1CC(=O)NCC1CCOCC1 (configuration not stated)	-7	-1%	5	9.3µM*	-1
Cc1cc(NC(=O)CSCC(=O)N(c2cccc(Cl)c2)C(C(=O)NC2CCCCC2)c2ccc(O)c(O)c2)no1 (configuration not stated)	13	?	1	9.3µM*	2
CC(=O)c1ccc(N2CCN(C(=O)CCS(=O)(=O)c3ccc4c(c3)CCN4C(C)=O)CC2)cc1	14	13µM*	3	?	19
CC1(C(=O)NC2CCCCCC2)CCN1C(=O)C1(c2ccccc2)CC1 (configuration not stated)	/	/	/	/	-28
Cc1ccc(NC(=O)c2noc(C(C)C)c2[N+](=O)[O-])cc1	78*	?	55*	?	-11
CCOC(=O)C1CCN(C(=O)c2sc3nc(-c4ccccc4)cn3c2C)CC1	-4	/	-2	/	12
CC(NC(=O)CSc1nc2ccccc2n1C)c1ccccc1 (configuration not stated)	-7	3%	-7	17%	-2
COc1ccc(Nc2ncnc3c2cnn3C)c(OC)c1	/	/	/	/	-3
Cc1[nH]n(-c2ccccc2)c(=O)c1/C=N/N(C)c1ccccc1	45*	?	7	?	-19
CCc1ccc(CN2CCCC(C(=O)c3sccc3C)C2)o1 (configuration not stated)	-12	-4%	-2	29%	-23
SMILES	Shiga inhibitor	Pf growth 48h	Cycloheximide cs	Pf growth 96h	HCMV antiviral
CC1CN(CC(O)COc2ccccc2C(C)(C)C)CC(C)O1 (configuration not stated)	-13	2.3µM*	4	8.3µM*	-26
O=C(Nc1ccc(N2CCOCC2)cc1)c1cc(F)c(F)cc1Cl	56*	33%	35*	10%	-19
CCCCc1c(O)nc(SCC(=O)N2CCOCC2)n(-c2ccc(C)cc2)c1=O	/	/	/	/	25
COc1cc(/C=C/C(=O)O)ccc1OS(=O)(=O)c1c(C)c(C)cc(C)c1C	/	10µM*	/	-71%	-12
Cc1ccc(-c2nn(-c3ccc(F)cc3)cc2C(=O)NC2CCC(O)CC2)cc1 (configuration not stated)	/	-12%	/	33%	-17
CC(=O)c1nn(-c2ccc(OC(F)(F)F)cc2)nc1Nc1ccc(C)cc1	/	/	/	/	-24
CCOC(=O)N1CCN(C(=O)c2cccc(S(=O)(=O)Nc3ccccc3Cl)c2)CC1	/	?	/	?	156
CC1=C(C)/C(=N/OC(=O)c2cccc([N+](=O)[O-])c2)C=CC1=O	90*	?	56*	?	/
Fc1cccc(Nc2cc(-n3cccn3)ncn2)c1	51*	206%	49*	80%	?
Clc1ccc(-c2nc3n(n2)Cc2ccccc2-3)cc1	118*	i	66*	i	62
O=C(Cc1ccccc1)Nc1ccc(N2CCOCC2)cc1N1CCOCC1	-5	-13%	-1	2%	7
O=C(NCc1ccccn1)c1ccc(OC2CCN(Cc3ccc(Cl)s3)CC2)cc1	4	?	3	?	-33
CCOP(=O)(OCC)C(Nc1cccc([N+](=O)[O-])c1)c1ccccc1 (configuration not stated)	-8	?	8	-22%	6
Cc1cc(C)nc(NS(=O)(=O)c2ccc(NC(=O)C3(c4ccc([N+](=O)[O-])cc4)CCCC3)cc2)n1	-12	10%	1	9.3µM*	-13
O=C(Nc1ccc(Oc2ccccc2)cc1)c1ccc(F)c(S(=O)(=O)N2CCN(c3ccccc3F)CC2)c1	/	/	/	/	-79*
Cn1cccc1/C=C1/C(=O)NC(=O)N(Cc2ccccc2)C1=O	-10	8%	-6	0%	?
COc1ccccc1C(=O)NCCNC(=O)c1ccc(C)nc1	-8	2%	-8	0%	-32
O=C(CS(=O)(=O)Cc1ccccc1)N1CCc2ccccc2C1	40	5%	16*	13%	0
CCc1ccccc1NC(=O)c1ccc(F)c(S(=O)(=O)N2CCN(c3cccc(Cl)c3)CC2)c1	/	/	/	/	-35
Cn1c(CNC(=O)c2ccccc2F)nnc1SCC(=O)c1ccccc1	-2	-4%	2	?	27
Cc1nn(Cc2ccc(Cl)cc2)c(C)c1NC(=O)c1cc(C(C)C)on1	-10	-14%	1	8%	?
CC1CCN(c2ccc(C(=O)NCc3cccs3)cn2)CC1	78	?	52*	?	1
Cc1c(Cl)cccc1NC(=O)C1Cc2ccccc2CN1C(=O)c1ccccc1 (configuration not stated)	-7	-12%	7	9.3µM*	43
CS(=O)(=O)Oc1ccc2c(c1)O/C(=C\c1cccc([N+](=O)[O-])c1)C2=O	29	?	4	?	/
Cc1ccc(NC(=O)[C@@H](c2ccccc2)N2Cc3ccccc3C2=O)cc1	/	/	/	/	-7
CC(=O)N=C(N)Sc1nc2ccccc2[nH]1	67*	i	48*	i	102
COc1ccccc1C(CNC(=O)CNC(=O)c1cccc(Cl)c1)N1CCCC1 (configuration not stated)	/	/	/	/	4
